A selection: hits, their analogues and other compounds. The true share with any hit is near 9%.
ALDH1A1 block: blocks purified human ALDH1A1 activity. P00352. Purified ALDH1A1, NADH fluorescence, propionaldehyde substrate. Potency, µM (highest dose often 75.3 µM), most hits filed as inhibitors. 220,000 compounds, 7.3% hits. AID 1030; active = well fitted inhibition curve with a large enough effect, not every such curve was filed as active; inconclusive = small, poorly fitted or top-dose-only effect, or another doubt; inactive = no such curve, though single readings can be large or run the other way
Target sequence (P00352 whole entry, looked up): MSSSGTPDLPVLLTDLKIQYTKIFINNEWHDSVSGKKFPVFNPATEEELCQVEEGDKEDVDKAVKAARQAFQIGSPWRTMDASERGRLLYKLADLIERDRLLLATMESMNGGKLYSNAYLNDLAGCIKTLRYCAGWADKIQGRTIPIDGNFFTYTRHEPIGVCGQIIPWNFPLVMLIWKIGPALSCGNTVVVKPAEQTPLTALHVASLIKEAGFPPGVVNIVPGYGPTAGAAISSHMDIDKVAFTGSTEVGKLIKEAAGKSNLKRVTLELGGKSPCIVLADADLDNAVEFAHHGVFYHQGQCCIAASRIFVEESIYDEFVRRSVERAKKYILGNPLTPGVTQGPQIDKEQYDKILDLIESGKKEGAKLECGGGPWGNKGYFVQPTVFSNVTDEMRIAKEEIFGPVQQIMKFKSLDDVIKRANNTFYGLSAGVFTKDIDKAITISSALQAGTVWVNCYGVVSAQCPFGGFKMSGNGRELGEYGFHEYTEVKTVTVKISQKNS
IMPase Li cell: membrane-permeable IMPase blocker, potentiated with lithium; AID 1457; Potency, µM (top dose mostly 59.4 µM), usual class: inhibitors; CHO-M1 cells, IP1 TR-FRET (IP-One), carbachol + lithium; 210,000 compounds, 0.35% hits;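 note: IP1 builds up when IMPase is blocked and the TR-FRET signal falls; nearly all actives have a fitted effect of over 50% in size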
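Concentration–response in CHO-M1 cells, lithium-potentiated; 30 min at 37C. IP1 detected by competitive TR-FRET after 10 min lysis at RT. Hill-fitted AC50.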
KinaseGlo FLuc: counter-screen: inhibitors of Kinase-Glo firefly luciferase. Q27757. Kinase-Glo luciferase, ATP luminescence, 8 min. Potency, µM (highest dose often 38.3 µM), most hits filed as inhibitors. 200,000 compounds, 0.28% hits. AID 1379; note: nearly all actives have a fitted effect of over 60% in size
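Compounds were added to a substrate mix at pH 7.2 (50 mM imidazole, 10 uM ATP, within the enzyme's linear range), followed by Kinase-Glo detection reagent; luminescence was measured after 8 minutes at ambient temperature.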
Lamin A splicing: modulators of lamin A splicing. HeLa LMNA splicing GFP/RFP minigene ratio, 48 h. Potency, µM (doses to about 46.1 µM), actives largely listed as inhibitors. 200,000 compounds, 0.01% hits. AID 1487; active = well fitted inhibition curve with a large enough effect in the signal ratio, with a control signal flat, not every such curve was filed as active; inconclusive = small, poorly fitted or top-dose-only effect, or effect the other way, or a change in a side signal; the % refers to the signal ratio
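S3 HeLa stable clones carrying a lamin A-EGFP splicing minigene plus DsRed2 were seeded at 600 cells/well in Opti-MEM with 2% FBS, pin-dosed and incubated 48 h at 37°C. Acumen cytometry (488 nm) gave the GFP/RFP total-intensity ratio.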
HPGD inh: inhibitors of human 15-hydroxyprostaglandin dehydrogenase (HPGD). P15428. purified HPGD, NADH fluorescence kinetic, PGE2 substrate. Potency, µM, usual class: inhibitors. 150,000 compounds, 4.3% hits. AID 894; active = well fitted inhibition curve with a large enough effect, not every such curve was filed as active; inconclusive = small, poorly fitted or top-dose-only effect, or another doubt; inactive = no such curve, though single readings can be large or run the other way
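NADH formation kinetics: reaction with 30 uM PGE2 and 1 mM NAD+ (final), 20 nM enzyme, Tris-HCl pH 8 with Tween 20, after 15 min compound preincubation at room temperature. Fluorescence change, last versus first of five reads.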
Numbers stand for hits; 0 = inactive; ? = inconclusive; - = not tested or not shown; [ ] = dose if it differs, or a comment. Unless noted, calls come from the whole dose curve; as a rule, active = well fitted curve in the direction sought with a large enough effect; inconclusive = small, poorly fitted or top-dose-only effect, or another doubt; inactive = no such curve, though single readings can be large; an effect the other way counts as inactive or inconclusive.

SMILES	ALDH1A1 block	IMPase Li cell	KinaseGlo FLuc	Lamin A splicing	HPGD inh
S=C(NCc1ccccn1)Nc1ccc(Cl)c(Cl)c1	11µM	0	0	0	16µM
C#CCCCO/N=C1/[C@H]2O[C@@H]2[C@@H](O)[C@H]2[C@H]1CCn1c(=O)n([C@@H](CC)c3ccccc3)c(=O)n12	0[13.5 µM]	-	-	-	-
Cc1ccc(OC(=O)c2ccc(N3CCOCC3)c([N+](=O)[O-])c2)cc1	7.1µM	0	0	0	?
CCCCn1c(N)c(N(Cc2ccccc2OC)C(=O)COc2ccccc2C#N)c(=O)[nH]c1=O	0	-	-	-	-
O=S(=O)(c1cc(Cl)ccc1Cl)N1CCCC1	0.089µM	0	0	0	0
COCCCNCC#CCOc1ccc(OC)cc1	8.9µM	0	0	?	-
CCNc1ncc2nc(CCc3ccccc3)c(=O)n(Cc3ccc(F)cc3)c2n1	?	0	-	?	-
O=C(NCCOCCNC(=O)OCc1ccccc1)OCc1ccccc1	0	0	0	?	-
Cc1occc1C(=O)NC(C)C(C)(C)C (stereo not given)	0	0	0	0	31.6µM
COc1cc(/C=N/n2cnn(Cc3ccccc3Cl)c2=S)cc(OC)c1OC	?	0	0	?	-
O=C(Cc1cccs1)NC1CC(=O)N(c2cccc(F)c2)C1 (stereo not given)	-	-	-	0	-
O=C(OCc1nnc(-c2ccccc2)o1)c1ccc2ccccc2n1	0	0	0	0	25.1µM
CCOC(=O)N1CCN(S(=O)(=O)c2cc([N+](=O)[O-])ccc2C)CC1	0	0	0	-	-
CC1Cc2cc(/C(O)=C3/C(=O)C(=O)N(CCN4CCOCC4)C3c3cccc(Cl)c3)ccc2O1 (stereo not given)	11µM	6.3µM	0	0	28µM
O=C(C[n+]1ccccc1)Nc1c(Cl)cc(Cl)cc1Cl	7.9µM	0	0	-	-
CCN(CC)S(=O)(=O)c1ccc(C(=O)Nc2ccc(Cc3ccncc3)cc2)cc1	?	0	0	-	-
N#CCC(=O)Nc1ccc(C(F)(F)F)cc1N1CCOCC1	0	0	0	-	-
O=C(CN1C(=O)COc2ccc(S(=O)(=O)N3CCCCCC3)cc21)NCc1ccc(Cl)cc1	-	-	-	0	-
CC1(C)CC(=O)C2=C(C1)OC(N)=C(C#N)C2c1ccc(OC(=O)N2CCOCC2)cc1 (stereo not given)	3.2µM	0	0	0	0
O=C(CSc1ccc([N+](=O)[O-])cc1)NCC1CCCCC1	28.2µM	0	0	-	-
CC1(C)Cc2c(sc3nnn(Cc4ccccc4)c(=O)c23)CO1	?	0	0	?	32µM
O=C(O)c1[nH]c2ccc(Br)cc2c1CCN1C(=O)c2cccc([N+](=O)[O-])c2C1=O	31.6µM	-	-	-	-
O=C(Nc1ccccc1)c1[nH]ncc1[N+](=O)[O-]	0	0	0	0	0
CCCn1c(N)cc(=O)n(C)c1=O	0	0	0	0	-
CC(C)CN(CCCNC(=O)CN1N=C(c2ccccc2)CCC1=O)CC(C)C	-	-	-	0	-
SMILES	ALDH1A1 block	IMPase Li cell	KinaseGlo FLuc	Lamin A splicing	HPGD inh
O=C(c1ccc2nc[nH]c2c1)N1CCc2ccccc2C1	0	0	0	0	-
Cc1cc(C(=S)N2CCOCC2)c(C)n1-c1ccc(F)cc1	2.8µM	0	0	-	-
CC(O)CNc1nc(Cl)c(C#N)s1 (stereo not given)	0	0	0	-	-
CCOCCCNC(=O)c1ccc2c(c1)OCO2	0	0	0	0	14.1µM
COc1cccc(Cn2c(=O)cnc3cnc(Oc4cccc(Cl)c4)nc32)c1	?	0	0	-	?
CCOC(=O)C1C(=O)C=C(c2ccc(C)cc2)CC1c1cccc([N+](=O)[O-])c1 (stereo not given)	2.5µM	-	-	?	-
Cc1ccc(/C=C(/NC(=O)c2ccccc2)C(=O)NCCc2c[nH]c3ccccc23)o1	28µM	0	0	0	0
CCCCNC(C(=O)Nc1cccc(S(=O)(=O)N2CCOCC2)c1)c1ccccc1 (stereo not given)	13µM	0	0	0	-
O=C(OCc1nnc(-c2ccccc2)o1)c1ccc2c(c1)OCCO2	0	0	0	0[0.0737 µM]	7.94µM
CC(=O)N1CC[C@@H]2CC(=O)C[C@@H](C)[C@@H]21	0	0	0	-	0
OC[C@H]1NC[C@@H](O)[C@@H](O)[C@H]1O	?	0	0	-	0
CCCc1[nH]nc2c1C(c1ccncc1)C(C#N)=C(N)O2 (stereo not given)	14.1µM	0	0	0	0
COc1ccccc1NC(=O)Nc1cc(F)ccc1F	0	0	0	0	-
CC(C)(C)C1CCC(=NNC(=O)c2ccccc2-n2cccc2)CC1 (stereo not given)	5µM	0	0	0	0
CCc1ccc(C(=O)c2ccccc2C(=O)O)s1	0	0	0	0	0
COC(=O)CSc1ncnc2c1sc1nc(-c3ccco3)c3c(c12)CC(C)(C)OC3	?	0	0	0	?
CN(C)S(=O)(=O)c1cccc(NC(=S)N/N=C/C(c2ccccc2)c2ccccc2)c1	10µM	0	0	0	18µM
Cc1ccc2cc(CN(Cc3ccccc3)Cc3nnnn3C3CCCC3)c(=O)[nH]c2c1	10µM	0	0	?	0
CC(C)N1C(=O)/C(=C\c2nc3ccccc3c(=O)[nH]2)c2ccccc21	13µM	0	0	?	0
CC1CN(c2ccc(C(=O)c3ccccc3C(=O)O)cc2[N+](=O)[O-])CC(C)O1 (stereo not given)	0	0	0	0	-
Cn1c(=O)n(CCc2ccccc2)c(=O)c2c1nc1n2CCCN1CCc1ccccc1	11.2µM	0	0	?	0
N#Cc1ccc(OC(=O)c2cc(-c3ccc(Cl)cc3)on2)cc1	-	-	-	0	-
CN(C)/C=N/C1=C(C#N)C(c2cccs2)c2ccc3ccccc3c2O1 (stereo not given)	0.32µM	0	0	-	-
C=CCSc1nnnn1-c1ccc(OC)cc1	0	0	0	0	0
